Screens (PubChem BioAssay)
LmPK inh – qHTS Assay for Inhibitors of Leishmania Mexicana Pyruvate Kinase (LmPK). Potency, µM (series often up to 57.5 µM), most hits filed as inhibitors. hit rate 0.37% among 290,000. AID 1721, 2009. purified LmPK, Kinase-Glo ATP luminescence, 1 h; active means well fitted curve in the direction sought with a large enough effect; inconclusive means small, poorly fitted or top-dose-only effect, or another doubt; inactive means no such curve, though single readings can be large; an effect the other way counts as inactive or inconclusive
Target sequence (Q27686 whole entry, looked up): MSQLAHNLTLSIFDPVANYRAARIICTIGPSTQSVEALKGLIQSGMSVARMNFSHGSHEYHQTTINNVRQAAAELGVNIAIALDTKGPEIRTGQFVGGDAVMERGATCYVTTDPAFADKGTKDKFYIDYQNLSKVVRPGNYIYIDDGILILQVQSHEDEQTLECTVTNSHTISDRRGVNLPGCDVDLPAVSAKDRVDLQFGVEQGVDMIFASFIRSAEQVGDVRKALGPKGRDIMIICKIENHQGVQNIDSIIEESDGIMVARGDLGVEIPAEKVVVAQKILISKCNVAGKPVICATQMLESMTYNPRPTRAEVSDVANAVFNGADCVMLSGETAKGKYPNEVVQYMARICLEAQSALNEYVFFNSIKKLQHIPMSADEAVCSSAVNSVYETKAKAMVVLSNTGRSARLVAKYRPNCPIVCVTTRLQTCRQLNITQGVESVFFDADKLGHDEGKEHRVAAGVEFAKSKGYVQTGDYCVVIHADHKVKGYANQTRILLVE
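Purified LmPK (0.1 nM) converted ADP (0.1 mM) to ATP with PEP (0.5 mM) in imidazole buffer pH 7.2 with KCl and MgCl2, 1 h at room temperature. ATP was read by Kinase-Glo luminescence; data normalized to uninhibited and no-enzyme controls.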
CHX counter – Cycloheximide Counterscreen for Small Molecule Inhibitors of Shiga Toxin; cell reporter, cycloheximide protein synthesis inhibition counterscreen; max response, %; hit rate 12% among 300,000; AID 2314, 2010; in the data active means max response mostly above about 13%, no sharp cut-off; inactive means mostly below about 14%; further: read at 38.3 µM for the half of the compounds with a filed dose
Tb PYK inh – qHTS of Trypanosoma Brucei Inhibitors. TbPYK enzyme, Kinase-Glo Plus ATP luminescence, 45 min. hit rate 0.12% among 410,000. AID 624173, 2012. pyruvate kinase (Trypanosoma brucei), Q57TT1. Potency, µM (highest dose often 76.8 µM), most hits filed as inhibitors; active means well fitted curve in the direction sought with a large enough effect; inconclusive means small, poorly fitted or top-dose-only effect, or another doubt; inactive means no such curve, though single readings can be large; an effect the other way counts as inactive or inconclusive; further: nearly all actives have a fitted effect of over 50% in size
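Activity of T. brucei pyruvate kinase was followed by Kinase-Glo Plus luminescence after the enzyme reacted 45 min at room temperature with 130 uM ADP (final) and substrate. Test compounds were added before ADP at multiple concentrations.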
Shiga toxin inh – A qHTS for Small Molecule Inhibitors of Shiga Toxin. Vero cells, Shiga toxin protein synthesis inhibition reporter. inhibition, % at 38.7 µM. hit rate 9.2% among 290,000; in the data active means inhibition mostly above about 28%, no sharp cut-off; inactive means mostly below about 43%
SARS PLpro yeast – qHTS of Yeast-based Assay for SARS-CoV PLP; S. cerevisiae expressing SARS-CoV PLpro, growth rescue; Potency, µM (titrated, usually from 32.9 µM), most hits filed as activators; hit rate 0.19% among 330,000; AID 485353, 2010; further: nearly all actives have a fitted effect of over 55% in size
NS1 inh – qHTS Assay for Inhibitors of Influenza NS1 Protein Function | hit rate 0.4% among 270,000 | Potency, µM (top dose mostly 46.1 µM); further: actives are rising curves; nearly all actives have a fitted effect of over 50% in size
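Read-out: OD600 growth recovery of NS1-expressing budding yeast. Cells grown overnight at 30C in -URA glucose medium, washed, resuspended and diluted 1:100 in 2% galactose assay medium, pH 6.0. Same strain lacking NS1 served as positive control.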
Numbers stand for hits; 0 = inactive; ? = inconclusive; - = no result shown; + = active, no number; [ ] = remark or other dose. Shown is part of a subset that was picked to be rich in hits. Unless noted, the call rests on the fitted dose curve.

SMILES | LmPK inh | CHX counter | Tb PYK inh | Shiga toxin inh | SARS PLpro yeast | NS1 inh
COc1ccc(NC(=O)N(C)C[C@@H]2Oc3cc(C#CCN(C)C)ccc3S(=O)(=O)N([C@H](C)CO)C[C@H]2C)cc1 | - | - | 0 | - | - | -
CCC(=O)N1CCc2cc(-c3csc(NC(=O)c4ccco4)n3)ccc21 | 0 | 28 | 0 | 0 | 0 | 0
CCc1ccccc1NC(=O)CSc1nncn2c1cc1oc(C)cc12 | - | - | 0 | - | - | -
CN1CCSc2ccc(C(=O)Nc3cccc(F)c3)cc21 | ? | 55 | 0 | 53 | 0 | 0
N#CC(Cc1ccc(OC(F)F)cc1)c1nc2ccccc2[nH]1 (configuration not stated) | ? | 26 | 0 | 66 | 0 | 0
Cc1ccc(CNC(=O)c2cn(C)c3ccc(S(=O)(=O)N4CCC(C)CC4)cc3c2=O)cc1 | - | - | 0 | - | - | -
COc1ccc2nc(Nc3sc4c(c3C(N)=O)CCCC4)sc2c1 | 0 | 42 | 2.8µM | 59 | 0 | 0
Cc1nc2ccccc2c(=O)n1/N=C/c1ccccn1 | 0 | 27.8 | 0 | 0 | 0 | 0
CCOc1ccc(C(=O)N2CCN(c3ccccc3)CC2)cc1 | 0 | 0 | 0 | 30 | 0 | 0
Cc1ccc(-c2cc(-c3ccc(C)o3)nc(N)c2C#N)cc1 | 0 | 0 | 28.2µM | 0 | 0 | 0
NS(=O)(=O)c1ccc2nc(NC(=O)c3ccc4c(c3)OCCO4)sc2c1 | 0 | 0 | 0 | 0 | 0 | 0
CCc1ccccc1Nc1ccc(C(=O)O)cc1N | 0 | 37 | 0 | 69 | ? | 0
O=C(CCS(=O)(=O)c1ccccc1)N1CCN(c2ccccc2)CC1 | 0 | 40 | 0 | 84 | 0 | 0
CCN1CCN(/C=N/c2nc(C)cs2)CC1 | 0 | 33 | 0 | 76 | 0 | 0
Cc1nnc(C)n1/N=C/c1ccc2c(c1)OCCO2 | 0 | 0 | 0 | 0 | 0 | 0
CCCCNC(=O)/C(C#N)=C/c1ccc2c(c1)OCCO2 | 0 | 47 | 0 | 50 | 0 | 0
COc1ccccc1N=NC1C(=O)N(C(N)=S)N=C1C (configuration not stated) | 0 | 0 | 0 | - | 0 | 0
CCCCSCCCNC(=O)CN1C(=O)COc2ccc(S(=O)(=O)N3CCC(C)CC3)cc21 | - | - | 0 | - | - | -
O=C1OC(c2cccs2)=N/C1=C\c1ccc(-c2ccccc2Cl)o1 | 0 | 0 | 0 | 0 | 0 | 0
Cc1ccc(-n2nc(C)c3c(C)c(CCC(=O)NCc4ccccc4Cl)c(C)nc32)cc1 | - | - | 0 | - | - | -
COc1ccc(-c2nc3ccccc3o2)cc1OC | 0 | 36 | 0 | 36 | 0 | 0
COc1ccc(C(=O)N(Cc2ccco2)Cc2cccs2)cc1 | - | 0 | - | 0 | - | -
Nc1nc(Cl)cc(Sc2ccc3ccccc3c2)n1 | 0 | 0 | 0 | 0 | 0 | 0
CC(=O)SC[C@@H](Cc1ccccc1)C(=O)NCC(=O)OCc1ccccc1 | - | - | 0 | - | - | -
N/C(=N\OC(=O)Cc1cccs1)c1ccc([N+](=O)[O-])cc1 | 0 | 31.2 | 0 | + | 0 | 0
SMILES | LmPK inh | CHX counter | Tb PYK inh | Shiga toxin inh | SARS PLpro yeast | NS1 inh
FC(F)(F)c1cccc(-c2nnn3c2nc(NC2CCCCC2)c2ccccc23)c1 | - | - | 0 | - | - | -
N/C(CN1CCSCC1)=N\OCc1c(F)cccc1Cl | 0 | 0 | 0 | 49 | 0 | 0
Cc1ccccc1Nc1cc(C)c2c(O)cccc2n1 | 0 | 23 | 0 | 0 | 0 | 0
O=C(CCSCc1ccccc1Cl)NCCc1ccccc1 | - | - | 0 | - | - | -
O=C(O)CCC(=O)NNC(=O)c1cccs1 | 0 | 18 | 0 | 0 | 0 | 0
COc1cc(Cl)cc(/C=N\NC(=O)c2ccc3c(c2)OCO3)c1O | - | - | 0 | - | - | -
FC(F)(F)c1cnc(-c2cnc(-c3ccncc3)nc2)c(Cl)c1 | 0 | 20 | 0 | 0 | 0 | -
Cn1cccc1/C=N/n1c(-c2ccccc2)n[nH]c1=S | 7.9µM | 0 | ? | 0 | 0 | 0
CC(=O)c1ccc(NC(=O)COC(=O)c2ccccc2N=Nc2ccc(N(C)C)cc2)cc1 | 0 | 49 | 0 | 99 | 0 | 0
CC(Cc1ccccc1)NC(=O)c1ccc(N)cc1 (configuration not stated) | 0 | 37 | 0 | 62 | 0 | 0
CC(C)C(=O)N1CCc2cc(-c3csc(N)n3)ccc21 | 0 | 22 | 0 | 0 | ? | 0
Cc1cccc(C)c1-n1c(C)cc(/C=N/NC(N)=S)c1C | 0 | 0 | 0 | 0 | 10µM | 0
Cc1ccc(C(=O)NCCn2c(C)cc3ccccc32)cc1C | - | - | 0 | - | - | -
O=C(NCCc1ccncc1)Nc1ccccc1 | 0 | 0 | 0 | 0 | 0 | 0
CC1(C)Cc2cccc(C(=O)Nc3ccc(F)cc3F)c2O1 | 0 | 0 | 0 | 0 | 0 | 0
COc1ccc(-c2csc(-c3ccc(O)cc3)n2)cc1 | 0 | 52 | 0 | 73 | 0 | 0
CSc1ccccc1C(=O)NCCOc1ccccc1C | 0 | 0 | 0 | 0 | 0 | -
Brc1ccc(-c2nnc(Cc3ccccc3)o2)cc1 | 0 | 58 | 0 | 81 | 0 | 0
O=C(Nc1ccccc1)C1=C[C@H](c2ccc3c(c2)OCO3)C[C@H](OCCCCO)O1 | 0 | 47 | 0 | 117 | 0 | 0
O=C(NCC1CCCO1)C(c1ccco1)N(Cc1ccc(F)cc1)C(=O)CN1C(=O)c2ccccc2S1(=O)=O (configuration not stated) | 0 | 0 | 0 | 0 | 0 | 0
Cc1sc(NC(=O)c2ccc(Br)s2)c(C(N)=O)c1C | 0 | 51 | 0 | 69 | 0 | 0
O=C(NC(=S)Nc1cccc2c(O)cccc12)c1ccccc1[N+](=O)[O-] | 0 | 0 | 0 | 0 | 0 | 0
CCOc1ccccc1NC(=O)/C(C#N)=C/c1c(C)nn(-c2ccc(F)cc2)c1Cl | 0 | 47.4 | 0 | 85.0 | 0 | 0
Cc1cccc(NC(=S)Nn2cnnc2)c1C | 0 | 38 | 0 | 0 | 0 | 0
O=C(CSc1cccc[n+]1[O-])Nc1cc2c(cc1Cl)C(=O)c1ccccc1C2=O | 0 | 26.4 | 0 | 81.5 | 0 | 0
SMILES | LmPK inh | CHX counter | Tb PYK inh | Shiga toxin inh | SARS PLpro yeast | NS1 inh
COc1cccc(NC(=O)CSc2cc(C)[nH]c(=O)n2)c1 | - | - | 0 | - | - | -
CCOC(=O)C1=C(C)NC(C)=C(C(=O)OCC)C1c1cccc([N+](=O)[O-])c1 | - | - | 0 | - | - | -
CCOC(=O)/C=C/C(=O)OCC(=O)N1CCN(C(=O)c2ccco2)CC1 | 0 | 9.0 | 0 | 0 | 0 | 0
COc1ccc(C(=O)Nc2nnc(S(=O)(=O)N(C)c3ccc(C)cc3)s2)cc1 | - | - | 0 | - | - | -
Cc1cc(C)nc(N/N=C/c2ccccc2OCc2cccc(Br)c2)n1 | 0 | 14 | 0 | 0 | 0 | 0
O=C(COc1ccc(Br)cc1CO)Nc1ccc(F)cc1 | 0 | 9.1 | 0 | 0 | 0 | 0[9.22 µM]
COc1ccc(C(=O)Nc2ccc3nc(C)sc3c2)cc1OC | 0 | 31 | 0 | 0 | 0 | -
Cc1ccc(NC(=O)c2cnn(-c3ccc(C)c(C)c3)c2C2CCN(C(=O)OC(C)(C)C)CC2)c(C)c1 | - | - | 0 | - | - | -
